In PubChem BioAssay (Tox21) one finds outcome and Potency data, which are given here for 20 molecules.

Assay [1] can be described thus: qHTS assay to identify small molecule antagonists of the androgen receptor (AR) signaling pathway using the MDA cell line in the presence of 0.5 nM R1881 - cell viability counter screen (AID 1259242). Further: nearly all actives have a fitted effect of over 45% in size. Summed up:
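Steps: plate MDA-kb2 cells, rest 5 hr at 37C without CO2; pin in compounds in DMSO; add R1881 to 0.5 nM final; incubate 16 hr; add CellTiter-Fluor, 30 min; read fluorescence.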
A general note: Quantitative high-throughput screening tests each substance at several concentrations.

Assay [2] addresses Estrogen receptor (Homo sapiens) (UniProt P03372). Put plainly: qHTS assay to identify small molecule antagonists of the estrogen receptor alpha (ER-alpha) signaling pathway using the BG1 cell line in the presence of 0.1 nM 17-beta-estradiol (AID 1259244). Further: nearly all actives have a fitted effect of over 50% in size. Summed up:
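Antagonist mode: compounds in DMSO are pinned onto VM7Luc4E2 reporter cells, 0.1 nM final 17beta-estradiol is added, and after 22 h at 37C luciferase luminescence is measured with ONE-Glo.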

The nature of assay [3]: qHTS assay to identify small molecule phospholipidosis (PLD) inducers (AID 1259344; active means well fitted curve in the direction sought with a large enough effect; an effect the other way counts as inactive or inconclusive; further: potency means the concentration at half of the fitted maximal effect). A digest of the protocol: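 After 4 h attachment on collagen I, HepG2 cells were dosed with compound alongside LipidTOX Red, kept 24 h at 37 C, fixed, and imaged for lamellar phospholipid pits.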
Assay [4] can be described thus: qHTS assay to identify small molecule HDAC inhibitors (AID 1259364).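 Further: wild-type HCT-116 cells with endogenous class I/II HDAC activity; top concentration of the series differs between compounds; nearly all actives have a fitted effect of over 45% in size.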 Summed up:
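Cells (HCT-116, wild type) are seeded at 1,500 per well, incubated overnight, treated with compound in DMSO for 2 hr, then developed with HDAC-Glo I/II reagent for 30 min at room temperature.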

Assay [5] is described as follows: qHTS assay to identify small molecule HDAC inhibitors - cell viability counter screen (AID 1259365). Further: series mostly up to about 92 µM; nearly all actives have a fitted effect of over 50% in size. A digest of the protocol: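 Wild-type HCT-116 cells were seeded at 1,500 per well, incubated overnight at 37 C, then exposed to compounds in DMSO for 2hr. Viability was read by CellTiter-Glo luminescence after 30min at room temperature.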
The nature of assay [6]: qHTS assay to identify small molecule agonists of the sonic hedgehog signaling (Shh) pathway - cell viability counter screen (AID 1259366). Further: nearly all actives have a fitted effect of over 50% in size. Summed up:
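NIH/3T3-derived 3T3 Gli1-Luc cells (stable Gli1-responsive firefly luciferase reporter) were seeded, rested 4 hr at 37 C/5% CO2, then exposed to compounds in DMSO for 24 hr; viability was read by CellTiter-Fluor fluorescence in the same wells.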

Assay [7] in a line: qHTS assay to identify small molecule antagonists of the sonic hedgehog signaling (Shh) pathway - cell viability counter screen (AID 1259367). Further: nearly all actives have a fitted effect of over 55% in size. Summed up:
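Conditioned medium drove Shh signaling in 3T3 Gli1-Luc cells exposed to compounds at 37C and 5% CO2. Viability was determined from CellTiter-Fluor fluorescence, with reagent incubated 1 hr after 23 hr of treatment.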

The nature of assay [8]: qHTS assay to identify small molecule agonists of the sonic hedgehog signaling (Shh) pathway (AID 1259368; calls by dose curve; further: series mostly up to about 92 µM; nearly all actives have a fitted effect of over 15% in size). Summed up:
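Cells of a mouse NIH/3T3 clone stably expressing luciferase under the Gli1 transcriptional response element are exposed to test chemicals for 24 hr at 37 C. Pathway activation is detected as a rise in luminescence.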

Assay [9] can be described thus: qHTS assay to identify small molecule antagonists of the sonic hedgehog signaling (Shh) pathway (AID 1259369; calls by dose curve; further: nearly all actives have a fitted effect of over 45% in size; further: potency means the concentration at half of the fitted maximal effect). A digest of the protocol: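 Cells are plated and held 4hr at 37 C, compounds (DMSO) are pinned in, conditioned medium is added to stimulate the pathway, and after 24hr luciferase reagent is added for 30min before luminescence is read.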
In assay [10] the target is Androgen receptor (Homo sapiens) (UniProt P10275). The assay is described as follows: qHTS assay to identify small molecule antagonists of the androgen receptor (AR) signaling pathway using the MDA cell line in the presence of 0.5 nM R1881 (AID 1259243). Further: nearly all actives have a fitted effect of over 50% in size. Summed up:
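Stably transfected MDA-kb2 cells express luciferase from an MMTV promoter bearing both AR and GR response elements. Compounds plus 0.5 nM R1881 (final) were incubated 16 hr at 37C without CO2, then luminescence measured.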

SMILES strings stand for the structures. Values joined by “and” are separate entries in the source; they are usually repeats but may differ in a detail not shown here. Identical values can stand only once. Inconclusive results are not listed. Active and inactive are the calls of the source. Unless noted, the call rests on the fitted dose curve; in most records, active means well fitted curve in the direction sought with a large enough effect in the repeat runs; inconclusive means weak or mixed curves; inactive means no such curve, though single readings can be large; an effect the other way counts as inactive or inconclusive.

Androgen receptor (Homo sapiens), sequence (P10275 whole entry, looked up): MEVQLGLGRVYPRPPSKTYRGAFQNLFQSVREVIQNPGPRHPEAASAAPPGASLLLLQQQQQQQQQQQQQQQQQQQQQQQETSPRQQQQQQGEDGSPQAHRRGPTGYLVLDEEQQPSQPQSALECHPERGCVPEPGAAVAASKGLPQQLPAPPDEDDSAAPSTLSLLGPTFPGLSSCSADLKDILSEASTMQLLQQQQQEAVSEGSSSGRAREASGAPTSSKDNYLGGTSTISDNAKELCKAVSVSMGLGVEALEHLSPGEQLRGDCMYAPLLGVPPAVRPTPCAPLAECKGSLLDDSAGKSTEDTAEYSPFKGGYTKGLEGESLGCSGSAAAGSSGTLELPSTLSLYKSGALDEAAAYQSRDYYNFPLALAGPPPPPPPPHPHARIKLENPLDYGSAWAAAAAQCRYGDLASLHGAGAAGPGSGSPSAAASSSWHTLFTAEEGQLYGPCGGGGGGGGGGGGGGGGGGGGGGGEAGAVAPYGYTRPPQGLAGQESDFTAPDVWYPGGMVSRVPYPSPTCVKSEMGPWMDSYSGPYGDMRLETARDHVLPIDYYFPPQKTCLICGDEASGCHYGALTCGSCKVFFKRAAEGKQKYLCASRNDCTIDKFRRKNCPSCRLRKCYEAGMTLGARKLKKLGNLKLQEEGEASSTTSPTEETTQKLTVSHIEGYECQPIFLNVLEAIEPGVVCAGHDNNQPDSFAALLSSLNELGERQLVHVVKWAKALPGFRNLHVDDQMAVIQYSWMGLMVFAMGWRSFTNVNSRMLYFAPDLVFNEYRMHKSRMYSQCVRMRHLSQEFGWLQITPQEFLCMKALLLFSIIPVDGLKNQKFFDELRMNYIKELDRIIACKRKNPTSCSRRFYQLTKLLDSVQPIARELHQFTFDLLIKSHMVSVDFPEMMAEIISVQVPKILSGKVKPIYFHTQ
Estrogen receptor (Homo sapiens), sequence (P03372 whole entry, looked up): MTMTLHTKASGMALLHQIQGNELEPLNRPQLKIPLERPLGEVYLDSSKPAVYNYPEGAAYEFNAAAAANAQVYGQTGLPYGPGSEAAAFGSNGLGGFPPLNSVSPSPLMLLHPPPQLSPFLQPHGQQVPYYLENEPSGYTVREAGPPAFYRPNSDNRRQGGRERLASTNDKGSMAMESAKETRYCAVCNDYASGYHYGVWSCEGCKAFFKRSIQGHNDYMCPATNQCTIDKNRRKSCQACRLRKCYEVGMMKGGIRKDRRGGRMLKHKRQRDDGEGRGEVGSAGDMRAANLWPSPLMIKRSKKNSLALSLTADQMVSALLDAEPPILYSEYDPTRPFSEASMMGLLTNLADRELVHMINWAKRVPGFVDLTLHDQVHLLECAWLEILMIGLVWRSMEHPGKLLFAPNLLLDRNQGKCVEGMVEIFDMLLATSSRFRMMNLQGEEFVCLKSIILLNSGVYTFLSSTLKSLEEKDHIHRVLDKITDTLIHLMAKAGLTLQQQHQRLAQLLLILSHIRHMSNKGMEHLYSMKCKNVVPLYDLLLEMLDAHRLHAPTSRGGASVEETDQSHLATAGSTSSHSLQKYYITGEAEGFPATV

With `CNCC(O)c1ccc(O)cc1` (centres undefined), the outcome in assay [1], in assay [5] and in assay [8] was inactive. The Potency result in assay [2], in assay [3], in [4], in assay [6], in assay [7] and in [9] was “inactive” throughout.

Consider `Cc1cccc(C)c1NC(=O)CN1CCCC1=O`, for which the outcome in assay [1], in [5] and in assay [8] was inactive. In addition, the Potency result in assay [2], in assay [3], in [4], in assay [7] and in assay [9] was “inactive” in each case.

With `Cl/C=C/Cl`, the result in [1], in assay [5] and in assay [8] was inactive. The Potency result in assay [2], in assay [4], in assay [6] and in assay [7] was “inactive” throughout.

For the molecule `CC(C)(C)C(=O)CCl`, the outcome in assay [1], in assay [5] and in assay [8] was inactive. The Potency entry in assay [10], in assay [2], in assay [4], in assay [7] and in assay [9] was “inactive” throughout.

As for `CC(C)CCCCCCOC(=O)c1ccccc1C(=O)OCCCCCCC(C)C`, the outcome in [1], in assay [5] and in [8] was inactive. In addition, the Potency entry in assay [10], in assay [2], in [4], in assay [6] and in [7] was “inactive” in each case.

In the case of `Cc1cc(O)ccc1Cl`, the outcome in assay [1], in assay [5] and in assay [8] was inactive. Besides, the Potency result in assay [2], in [3], in [4], in assay [6], in assay [7] and in assay [9] was “inactive” throughout.

As for `C[C@H]1C(=O)O[C@@H]2CCN3CC=C(COC(=O)[C@](C)(O)[C@]1(C)O)[C@H]23`, the result in assay [1], in assay [5] and in [8] was inactive. For the same molecule, the Potency result in assay [2], in assay [3], in assay [4] and in [7] was “inactive” in each case.

Turning to `CNC(=O)O/N=C/C(C)(C)S(C)(=O)=O`, the result in assay [1], in [5] and in assay [8] was inactive. Moreover, the Potency result in assay [10], in [2], in assay [4], in assay [7] and in assay [9] was “inactive” throughout.

As for `CC(C)c1cccc(C(C)C)c1O`, the result in [1], in assay [5] and in assay [8] was inactive. Further, the Potency result in assay [10], in assay [2], in [3], in [4], in assay [7] and in [9] was “inactive” each time.

`CNC(=O)Oc1cccc2ccccc12`: the outcome in assay [1], in [5] and in [8] was inactive. For the same molecule, the Potency result in assay [2], in assay [3], in assay [4], in [6] and in [7] was “inactive” in each case. In addition, the Potency in [9] was 12.1 µM (active) and 9.44 µM (active).

Take `C=CC#N`: the outcome in [1], in assay [5] and in assay [8] was inactive. The Potency result in assay [2], in assay [4], in assay [6] and in assay [7] was “inactive” throughout.

In the case of `COC(C)(C)CCCC(C)C/C=C/C(C)=C/C(=O)OC(C)C` (centres undefined), the outcome in assay [1], in assay [5] and in assay [8] was inactive. In addition, the Potency result in assay [10], in assay [3], in assay [4] and in assay [7] was “inactive” each time.

`CCSC(=O)N1CCCCCC1`: the result in [1], in assay [5] and in assay [8] was inactive. The Potency entry in assay [2], in assay [4], in assay [6] and in assay [7] was “inactive” each time.

Turning to `C=CC(=O)OCCCCCC(C)C`, the result in assay [1], in assay [5] and in assay [8] was inactive. Moreover, the Potency result in [10], in assay [2], in assay [4] and in [7] was “inactive” throughout.

For `C[C@]12CC[C@H](O)CC1=CC[C@@H]1[C@@H]2CC[C@]2(C)C(=O)CC[C@@H]12`, the result in assay [1], in assay [5] and in [8] was inactive. The Potency entry in assay [2], in assay [4], in assay [6] and in assay [7] was “inactive” throughout. Also, the Potency in [3] was 10 µM (active); in assay [9], 1.37 µM (active) and 19.3 µM (active).

With `C=CCN=C=S`, the result in assay [1], in assay [5] and in assay [8] was inactive. The Potency entry in assay [2], in assay [3], in [4], in assay [6] and in assay [7] was “inactive” each time.

Turning to `c1ccc2c(c1)CCCC2`, the outcome in assay [1], in assay [5] and in assay [8] was inactive. Also, the Potency entry in assay [10], in assay [2], in assay [4] and in assay [7] was “inactive” in each case.

For `CNC(=O)O/N=C(\SC)C(=O)N(C)C`, the outcome in assay [1], in assay [5] and in [8] was inactive. Further, the Potency entry in [10], in [2], in assay [4], in assay [6], in assay [7] and in [9] was “inactive” in each case.

`Sc1ccccc1`: the result in [1], in assay [5] and in assay [8] was inactive. The Potency entry in assay [2], in [4], in assay [6] and in assay [7] was “inactive” in each case.

Consider `O=C/C=C/c1ccccc1`, for which the result in [1], in assay [5] and in [8] was inactive. For the same molecule, the Potency result in assay [2], in assay [3], in assay [4], in assay [6], in assay [7] and in [9] was “inactive” throughout.
